{"source": "PubChem BioAssay (NCI)", "note": "Values joined by “and” are separate entries in the source; they are usually repeats but may differ in a detail not shown here. Equal entries are not always repeated. This is part of a sample that, as a whole, favours compounds with a hit. Of some 83,000 tested, about 20% had one in any assay.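 96-well plates, one dose, 48 hours. Percent growth reported; active if below 10.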 Active and inactive are the calls of the source. Starred links: 1 amine or outer side, 2 acyl side, 3 side chain; linkers in the order of their positions; H or OH if unused. Positions of bridges follow the written chain, without caps; N, C: chain ends. Non-standard residues stand in square brackets, D forms with d. Residues, ends and D or L forms follow the SMILES beside them. Chains are numbered I, II in the order given. Actinocin(9to1) = Cc1c2oc3c(C)ccc(C(=O)[*:1])c3nc-2c(C(=O)[*:2])c(N)c1=O; aThr = C[C@H](O)[C@H](N)C(=O)O; NMeV = CN[C@H](C(=O)O)C(C)C; Sar = CNCC(=O)O", "data": [{"system": "HOP-62 NSCLC", "assay": "NCI-60 one-dose screen, 48 h (100 = growth as untreated, 0 = no growth, -100 = all killed)", "details": "10 µM", "values": [{"smiles": "CN(C)CCC(=O)c1c[nH]c2ccccc12", "growth": "94.4% (inactive)"}, {"smiles": "N#C/C(=C1C=C/C(=N\\O)C(Cl)=C\\1)c1ccccc1", "growth": "33.2% (inactive)"}, {"smiles": "S=c1[nH]nc(Cc2ccccc2)c(=S)[nH]1", "growth": "97.7% (inactive)"}, {"smiles": "Cc1cnc(/C=N\\NC(N)=S)c2cccc(N)c12", "growth": "11.3% (inactive)"}, {"smiles": "CCCCCCCCCCCCCCCCCN", "growth": "87.7% (inactive)"}, {"smiles": "Cc1cc(NCCCN(C)C)c2ccc3c(ccc4c(NCCCN(C)C)cc(C)nc43)c2n1", "growth": "-22.3% (active)"}, {"smiles": "COc1cc(C(C)(C)C)cc(OC)c1C(O)(c1c(OC)cc(C(C)(C)C)cc1OC)c1c(OC)cc(C(C)(C)C)cc1OC", "growth": "-95.3% (active)"}, {"smiles": "O=c1[nH]cc(F)c(=O)[nH]1", "growth": "46.6% (inactive) and 82.3% (inactive)"}, {"smiles": "Nc1ccc2cc(Br)c3ccccc3c2c1", "growth": "80.9% (inactive)"}, {"smiles": "BrC/C=C/C[P+](c1ccccc1)(c1ccccc1)c1ccccc1", "growth": "27.4% (inactive)"}, {"smiles": "O=C(/C(=C/c1ccccc1)CBr)c1ccccc1", "growth": "109% (inactive)"}, {"smiles": "Cc1c2oc3c(C)ccc(C(=O)N[C@@H]4C(=O)N[C@H](C(C)C)C(=O)N5CCC[C@H]5C(=O)N(C)CC(=O)N(C)[C@@H](C(C)C)C(=O)O[C@H]4C)c3nc-2c(C(=O)N[C@@H]2C(=O)N[C@H](C(C)C)C(=O)N3CCC[C@H]3C(=O)N(C)CC(=O)N(C)[C@@H](C(C)C)C(=O)O[C@H]2C)c(N)c1=O", "note": "(I: [aThr][dV]P[Sar][NMeV] / II: [aThr][dV]P[Sar][NMeV]; ester I:1-I:C, II:1-II:C; linker I:N-II:N via Actinocin(9to1))", "growth": "-16.9% (active)"}, {"smiles": "CN1CCN(c2ccc3nc(-c4ccc5nc(-c6ccc(O)cc6)[nH]c5c4)[nH]c3c2)CC1", "growth": "95.8% (inactive)"}]}, {"system": "NCI-H460 lung", "assay": "NCI-60 one-dose screen, 48 h (100 = growth as untreated, 0 = no growth, -100 = all killed)", "details": "10 µM", "values": [{"smiles": "CN(C)CCC(=O)c1c[nH]c2ccccc12", "growth": "113% (inactive)"}, {"smiles": "N#C/C(=C1C=C/C(=N\\O)C(Cl)=C\\1)c1ccccc1", "growth": "14.3% (inactive)"}, {"smiles": "S=c1[nH]nc(Cc2ccccc2)c(=S)[nH]1", "growth": "104% (inactive)"}, {"smiles": "Cc1cnc(/C=N\\NC(N)=S)c2cccc(N)c12", "growth": "1.79% (active)"}, {"smiles": "CCCCCCCCCCCCCCCCCN", "growth": "102% (inactive)"}, {"smiles": "Cc1cc(NCCCN(C)C)c2ccc3c(ccc4c(NCCCN(C)C)cc(C)nc43)c2n1", "growth": "-77.7% (active)"}, {"smiles": "COc1cc(C(C)(C)C)cc(OC)c1C(O)(c1c(OC)cc(C(C)(C)C)cc1OC)c1c(OC)cc(C(C)(C)C)cc1OC", "growth": "-82.1% (active)"}, {"smiles": "O=c1[nH]cc(F)c(=O)[nH]1", "growth": "16% (inactive) and 20% (inactive)"}, {"smiles": "Nc1ccc2cc(Br)c3ccccc3c2c1", "growth": "54.1% (inactive)"}, {"smiles": "BrC/C=C/C[P+](c1ccccc1)(c1ccccc1)c1ccccc1", "growth": "57.4% (inactive)"}, {"smiles": "O=C(/C(=C/c1ccccc1)CBr)c1ccccc1", "growth": "86.4% (inactive)"}, {"smiles": "Cc1c2oc3c(C)ccc(C(=O)N[C@@H]4C(=O)N[C@H](C(C)C)C(=O)N5CCC[C@H]5C(=O)N(C)CC(=O)N(C)[C@@H](C(C)C)C(=O)O[C@H]4C)c3nc-2c(C(=O)N[C@@H]2C(=O)N[C@H](C(C)C)C(=O)N3CCC[C@H]3C(=O)N(C)CC(=O)N(C)[C@@H](C(C)C)C(=O)O[C@H]2C)c(N)c1=O", "note": "(I: [aThr][dV]P[Sar][NMeV] / II: [aThr][dV]P[Sar][NMeV]; ester I:1-I:C, II:1-II:C; linker I:N-II:N via Actinocin(9to1))", "growth": "-22.4% (active)"}, {"smiles": "CSc1ccc2c(c1)C(N1CCN(C)CC1)Cc1ccccc1S2", "note": "(centres undefined)", "growth": "29% (inactive)"}, {"smiles": "CN1CCN(c2ccc3nc(-c4ccc5nc(-c6ccc(O)cc6)[nH]c5c4)[nH]c3c2)CC1", "growth": "107% (inactive)"}]}, {"system": "HOP-92 NSCLC", "assay": "NCI-60 one-dose screen, 48 h (100 = growth as untreated, 0 = no growth, -100 = all killed)", "details": "10 µM", "values": [{"smiles": "N#C/C(=C1C=C/C(=N\\O)C(Cl)=C\\1)c1ccccc1", "growth": "38.3% (inactive)"}, {"smiles": "S=c1[nH]nc(Cc2ccccc2)c(=S)[nH]1", "growth": "100% (inactive)"}, {"smiles": "CCCCCCCCCCCCCCCCCN", "growth": "67% (inactive)"}, {"smiles": "Cc1cc(NCCCN(C)C)c2ccc3c(ccc4c(NCCCN(C)C)cc(C)nc43)c2n1", "growth": "-51.2% (active)"}, {"smiles": "COc1cc(C(C)(C)C)cc(OC)c1C(O)(c1c(OC)cc(C(C)(C)C)cc1OC)c1c(OC)cc(C(C)(C)C)cc1OC", "growth": "-66.2% (active)"}, {"smiles": "O=c1[nH]cc(F)c(=O)[nH]1", "growth": "87.3% (inactive) and 49.3% (inactive)"}, {"smiles": "Nc1ccc2cc(Br)c3ccccc3c2c1", "growth": "75.3% (inactive)"}, {"smiles": "BrC/C=C/C[P+](c1ccccc1)(c1ccccc1)c1ccccc1", "growth": "60.4% (inactive)"}, {"smiles": "O=C(/C(=C/c1ccccc1)CBr)c1ccccc1", "growth": "86.3% (inactive)"}, {"smiles": "Cc1c2oc3c(C)ccc(C(=O)N[C@@H]4C(=O)N[C@H](C(C)C)C(=O)N5CCC[C@H]5C(=O)N(C)CC(=O)N(C)[C@@H](C(C)C)C(=O)O[C@H]4C)c3nc-2c(C(=O)N[C@@H]2C(=O)N[C@H](C(C)C)C(=O)N3CCC[C@H]3C(=O)N(C)CC(=O)N(C)[C@@H](C(C)C)C(=O)O[C@H]2C)c(N)c1=O", "note": "(I: [aThr][dV]P[Sar][NMeV] / II: [aThr][dV]P[Sar][NMeV]; ester I:1-I:C, II:1-II:C; linker I:N-II:N via Actinocin(9to1))", "growth": "-16.3% (active)"}, {"smiles": "CSc1ccc2c(c1)C(N1CCN(C)CC1)Cc1ccccc1S2", "note": "(centres undefined)", "growth": "5.58% (active)"}, {"smiles": "CN1CCN(c2ccc3nc(-c4ccc5nc(-c6ccc(O)cc6)[nH]c5c4)[nH]c3c2)CC1", "growth": "42.1% (inactive)"}]}]}
